# Results reported in the supplement of paper PMC10681739.
# Target: T1, ETS1 (UniProt P14921)
# T1 sequence: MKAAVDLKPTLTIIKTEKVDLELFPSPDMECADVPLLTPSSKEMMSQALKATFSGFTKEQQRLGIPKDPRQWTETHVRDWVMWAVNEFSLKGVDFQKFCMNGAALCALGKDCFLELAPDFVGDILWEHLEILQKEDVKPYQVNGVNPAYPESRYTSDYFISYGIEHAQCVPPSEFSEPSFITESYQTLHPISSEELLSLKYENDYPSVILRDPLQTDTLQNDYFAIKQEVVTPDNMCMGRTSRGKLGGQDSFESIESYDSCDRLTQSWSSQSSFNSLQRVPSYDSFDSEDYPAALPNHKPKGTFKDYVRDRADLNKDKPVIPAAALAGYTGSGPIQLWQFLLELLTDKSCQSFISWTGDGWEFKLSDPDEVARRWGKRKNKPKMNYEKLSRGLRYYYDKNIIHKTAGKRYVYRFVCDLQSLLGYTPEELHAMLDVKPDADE
# Experiment: ETS1 binding intensity (PBM fluorescence), ETS1 alone (arbitrary fluorescence units); higher = stronger binding
# Details: ETS1 concentration 1 nM; RUNX1 concentration 0 nM
row,Sequence,ETS1 binding intensity
1,CCAGAGCACATCCTACACGCACCACAACCTGAAAAC,453
2,CTGTGCGAGGCAGGATGTGGTCTCCCGCCACCAGGG,5450
3,GAGCTAGCCACTTCCTCCCCCACAACTACACCCAGG,814
4,TTGGTCAGCCTGCTTCCGGCTGTGGCTTCAGTTAGT,1770
5,GACAGGAAGTGACCTCAATTTCCCCGGCCACAGAAA,2650
6,CCAGCCACTTCCGCTCGTCCGCCTAATACCGCGCCT,2130
7,TGACATCCTCTGAGGCAGCAAGCTGCGGTGAAGTCT,400
8,CTGAAGAGGAAATGTATTCCTCATGTTGTGGTTGGC,742
9,CCGGGTAGGATCCGGTTGCCTTTCTGCGGTGGAGGA,410
10,GCGCAGGTCCCGGATGTTGCGGACAGTATGAGGCAA,3250
11,GAAGAGGGTGGAGAAGGAAGTGGTCACACCACTTGC,1140
12,AGCTTGCCGGAAGCTGGTTGTTCGCTGCGGCGACCA,4100
13,GGGCTCCCAGAAGGATGTGGTTTCTGAGTACGTTGG,582
14,ACCGGCCGAGCCAACTTCCGGCCGCAGAGGCTGCCG,5830
15,TTCTCATCCGGCCGGCTTGCTTTCCCCTGCGGTCGT,394
16,TCCCTAAGTCACATCCTGTGGGCAAAGGCCCTAGCA,880
17,GTGCCCCGGACCTACGGATACCACACACAGACAGGC,470
18,CAAAGGTTAAATGCAGGATGTGGTTTCTGCAGACTC,2750
19,TTTACTGAGAGGAAGTGGTTCTTGTGGGTGAAGGTC,2420
20,TGAGTCACATCCTGCAGGGCTGCGGTATCCTGGCTT,773

row,Sequence,ETS1 binding intensity
1,CTGACAGTTACTTCCTGTCTTTGTGGGCGATTGTGA,3170
2,CACCGGAAAAGGCAAGCGCGGCCGCGCGGTTGGCGC,675
3,CGAGTAGAGATAGCAGGAAGTGGTTTATTCTGAGGT,6000
4,GCGAGAGGGAGGAAGTGACTCACCAACCACAACAAA,1480
5,CGCCCACCACTTCCTGCTGGCGGTCGGCAAGCGTTG,1430
6,AGAAGCAGGCATGCAGGATGTGGTTAGTGCATGGTA,2230
7,GCATCATCACTTCCTGTTGTGGGCAGTCGTTGCCTG,3300
8,TTGCTCCCGGAAGCCCCGCCCGACCGCGGCTCCTGA,999
9,GGAGGGGCTGGCCGGAAGTGAACCGCAGAGCACGCT,11600
10,GGGGCAGGAAGTGGAGGTTTGAAGTGGTTTAGAGTA,1740
11,GAGTTCTAGACTACAGGATGTGGTTAGAAGAAAAGA,4670
12,TTCATTTCTACCTTCCTGTGGTCTTTTTGCCTCCGA,512
13,CCCCACATCCGGGGGCCGGGGCCGGGCTGTGGGCTT,524
14,CCCCTCACTTCCCTCAACCCTTCCCACAAACTGGGA,597
15,TGCCGGGCCCCGGATGTCACCGCAGCCGCCATCTTA,2460
16,AGGTTAATACCCGGAACTACCACAACCGTCTTCCCT,772
17,CAACTGACCGGACAGAACACAGCCACAAAACACGAG,512
18,AGTCAAACAGGATGTGGCTGGGGAGGCGGTTGTCAC,3750
19,ACTCACTTCCGTTTAGCTTATCAACCACCAAGAGAC,1020
20,TCCCTCATGAGCTTCTTCCGCCCGCAACACGAGACT,481
